Assay results reported in PubChem BioAssay.
Calls of active or inactive are those of the source.

How the values were obtained:
[1] = binders of probe aFSTL3 on microarray, primary screen, stem cell growth factor project, biochemical, small-molecule microarray, fluorescence 635/667 (AID 1064); settings: higher = more signal;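 also: measures binding of the biotinylated anti-FSTL3 antibody to printed compounds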
[2] = binders from COS7 lysate, DM2A8 probe, primary screen, torsin A project, cell lysate, small-molecule microarray, fluorescence 635/667 (AID 1065); settings: higher = more signal, COS7 lysate expressing mutant human TOR1A
[3] = binders of probe aFGF2 on microarray, primary screen, stem cell growth factor project, biochemical, small-molecule microarray, fluorescence 635/667 (AID 1067); settings: higher = more signal;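 also: measures binding of biotinylated aFGF2 protein to printed compounds on slides; z-score merges feature fluorescence and signal-to-noise across triplicate slides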
[4] = binders of probe aFGF10 on microarray, primary screen, stem cell growth factor project, biochemical, small-molecule microarray, fluorescence 635/667 (AID 1071); settings: higher = more signal;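 also: score merges 667 nm spot intensity and signal to noise from triplicate slides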
[5] = molecular target: Neurogenic locus notch homolog protein 2 (Homo sapiens) (UniProt Q04721); assay: Notch2 binders on small-molecule microarrays, primary screen, biochemical, small-molecule microarray, 635 nm fluorescence, stem cell growth factors (AID 1073); settings: Notch2 binding, higher = more signal
[6] = molecular target: Pro-neuregulin-1, membrane-bound isoform (Homo sapiens) (UniProt Q02297); assay: NRG1 binders on small-molecule microarrays, primary screen, psychiatric disease protein project, biochemical, small-molecule microarray, fluorescence 635/667 (AID 1075); settings: NRG1 binding, 635 nm fluorescence, higher = more signal;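 also: score combines 667 nm spot fluorescence with signal to noise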
Chain of Pro-neuregulin-1, membrane-bound isoform (Homo sapiens) (Q02297 whole entry, looked up, the tested form may be a part, canonical isoform): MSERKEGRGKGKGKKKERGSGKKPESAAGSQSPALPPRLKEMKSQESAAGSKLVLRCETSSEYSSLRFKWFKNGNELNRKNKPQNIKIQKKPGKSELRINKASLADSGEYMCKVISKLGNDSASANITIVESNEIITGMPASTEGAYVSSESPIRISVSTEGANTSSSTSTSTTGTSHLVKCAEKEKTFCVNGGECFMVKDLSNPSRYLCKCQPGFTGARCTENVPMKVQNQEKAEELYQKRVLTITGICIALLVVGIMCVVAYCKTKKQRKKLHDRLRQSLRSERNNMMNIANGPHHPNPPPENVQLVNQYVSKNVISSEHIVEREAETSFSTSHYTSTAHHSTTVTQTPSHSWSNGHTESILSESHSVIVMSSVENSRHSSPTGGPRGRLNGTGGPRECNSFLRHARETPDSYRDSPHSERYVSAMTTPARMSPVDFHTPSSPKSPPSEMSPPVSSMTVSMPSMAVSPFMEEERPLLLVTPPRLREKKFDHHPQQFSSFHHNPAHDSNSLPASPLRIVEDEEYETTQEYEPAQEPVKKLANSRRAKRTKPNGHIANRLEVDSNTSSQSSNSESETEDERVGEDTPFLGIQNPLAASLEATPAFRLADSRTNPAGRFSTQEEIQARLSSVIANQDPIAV

[7] = test system: Neuregulin-1 EGF-like domain; assay: binders of neuregulin-1 EGF-like domain, primary screen, biochemical, small-molecule microarray, 635 nm fluorescence (AID 1081); settings: small-molecule microarray binding, higher = more signal;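 also: binding of the protein to compounds printed on small-molecule microarray slides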
[8] = FRG1 promoter luciferase signal modulators, primary screen, FRG1 inhibition for FSHD, cell-based, C2C12 myotubes, firefly/Renilla luciferase, luminescence (AID 1084); settings: higher = more signal, called active from +8 up or from −8 down
[9] = binders of probe aFST on microarray, primary screen, stem cell growth factor project, biochemical, small-molecule microarray, fluorescence 635/667 (AID 1086); settings: higher = more signal;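 also: score merges 667 nm fluorescence with signal-to-noise of each printed compound spot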
[10] = binders of probe aHhip on microarray, primary screen, stem cell growth factor project, biochemical, small-molecule microarray, fluorescence 635/667 (AID 1087); settings: higher = more signal;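 also: score merges spot fluorescence at 667nm with spot signal to noise ratio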
[11] = test system: PRMT1 (protein arginine N-methyltransferase 1); assay: PRMT1 binders on small-molecule microarrays, primary screen, biochemical, small-molecule microarray, 635 nm fluorescence (AID 1088); settings: small-molecule microarray binding, higher = more signal;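 also: binding of Prmt1 protein to compounds spotted on small-molecule microarray slides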
[12] = yeast growth modulation, basal conditions, primary screen, YJM789 clinical isolate, OD600, 24 h (AID 1089);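 also: growth of clinical yeast isolate S. cerevisiae YJM 789 seeded 1000 cells per well; test concentration not given here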; settings: S. cerevisiae YJM789 growth, higher = more signal, called active from +8 up or from −8 down
[13] = fission yeast growth modulation, primary screen, strain 972, OD600, 24 h, no modulator (AID 1090);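 also: basal condition with compound alone and no growth modifier present; test concentration not given here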; settings: S. pombe 972 growth, higher = more signal, called active from +8 up or from −8 down
[14] = S. cerevisiae growth modulation with rapamycin, primary screen, strain BY4716, OD600, 96 h (AID 1091); settings: higher = more signal, called active from +8 up or from −8 down; also: test concentration not given here
[15] = molecular target: Torsin-1A-interacting protein 2 (Homo sapiens) (UniProt Q8NFQ8); assay: LULL1 binders on small-molecule microarray, primary screen, cell lysate, human LULL1 lysate, 635/667 nm fluorescence (AID 1092); settings: hLULL1 lysate binding, 635 nm fluorescence, higher = more signal;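 also: probe is lysate of COS7 cells overexpressing human LULL1; score merges per-feature 667 nm fluorescence with signal-to-noise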
Chain of Torsin-1A-interacting protein 2 (Homo sapiens) (Q8NFQ8 whole entry, looked up): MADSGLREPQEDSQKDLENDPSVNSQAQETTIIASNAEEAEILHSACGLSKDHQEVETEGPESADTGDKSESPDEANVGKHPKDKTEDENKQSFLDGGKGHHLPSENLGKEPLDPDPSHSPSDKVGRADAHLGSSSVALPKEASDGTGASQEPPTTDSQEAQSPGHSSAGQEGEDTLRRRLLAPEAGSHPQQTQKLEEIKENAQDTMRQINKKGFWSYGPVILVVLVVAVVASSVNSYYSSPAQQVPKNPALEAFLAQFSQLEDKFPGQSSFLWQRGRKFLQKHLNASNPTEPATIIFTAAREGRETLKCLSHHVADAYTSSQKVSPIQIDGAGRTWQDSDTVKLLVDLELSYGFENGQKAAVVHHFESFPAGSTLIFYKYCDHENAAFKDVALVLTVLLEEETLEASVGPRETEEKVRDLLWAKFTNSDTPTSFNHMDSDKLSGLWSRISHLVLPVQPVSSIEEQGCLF

[16] = E. coli growth modulation, two-sided OD650, primary screen, E. coli filamentation project, strain DRC41, 24 h (AID 1093); settings: OD650, 24 h, higher = more signal, called active from +8 up or from −8 down;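 also: MC1000 strain lacking acrAB efflux and sulA so SOS filamentation is blocked; test concentration not given here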
[17] = small-molecule microarray binders of probe aLefty2, primary screen, biochemical, biotinylated probe, 635/667 nm fluorescence (AID 1094); settings: higher = more signal;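 also: score merges spot fluorescence near 667 nm with spot signal-to-noise ratio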
[18] = test system: Noggin (protein binding on small-molecule microarray); assay: Noggin binders on small-molecule microarray, primary screen, biochemical, 635/667 nm fluorescence (AID 1095); settings: 635 nm fluorescence, higher = more signal;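 also: score merges 667 nm feature fluorescence with signal to noise over triplicate slides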
[19] = molecular target: Neurogenic locus notch homolog protein 3 (Homo sapiens) (UniProt Q9UM47); assay: NOTCH3 binders on small-molecule microarray, primary screen, biochemical, 635/667 nm fluorescence (AID 1096); settings: NOTCH3 binding, 635 nm fluorescence, higher = more signal
Chain of Neurogenic locus notch homolog protein 3 (Homo sapiens) (Q9UM47 whole entry, looked up): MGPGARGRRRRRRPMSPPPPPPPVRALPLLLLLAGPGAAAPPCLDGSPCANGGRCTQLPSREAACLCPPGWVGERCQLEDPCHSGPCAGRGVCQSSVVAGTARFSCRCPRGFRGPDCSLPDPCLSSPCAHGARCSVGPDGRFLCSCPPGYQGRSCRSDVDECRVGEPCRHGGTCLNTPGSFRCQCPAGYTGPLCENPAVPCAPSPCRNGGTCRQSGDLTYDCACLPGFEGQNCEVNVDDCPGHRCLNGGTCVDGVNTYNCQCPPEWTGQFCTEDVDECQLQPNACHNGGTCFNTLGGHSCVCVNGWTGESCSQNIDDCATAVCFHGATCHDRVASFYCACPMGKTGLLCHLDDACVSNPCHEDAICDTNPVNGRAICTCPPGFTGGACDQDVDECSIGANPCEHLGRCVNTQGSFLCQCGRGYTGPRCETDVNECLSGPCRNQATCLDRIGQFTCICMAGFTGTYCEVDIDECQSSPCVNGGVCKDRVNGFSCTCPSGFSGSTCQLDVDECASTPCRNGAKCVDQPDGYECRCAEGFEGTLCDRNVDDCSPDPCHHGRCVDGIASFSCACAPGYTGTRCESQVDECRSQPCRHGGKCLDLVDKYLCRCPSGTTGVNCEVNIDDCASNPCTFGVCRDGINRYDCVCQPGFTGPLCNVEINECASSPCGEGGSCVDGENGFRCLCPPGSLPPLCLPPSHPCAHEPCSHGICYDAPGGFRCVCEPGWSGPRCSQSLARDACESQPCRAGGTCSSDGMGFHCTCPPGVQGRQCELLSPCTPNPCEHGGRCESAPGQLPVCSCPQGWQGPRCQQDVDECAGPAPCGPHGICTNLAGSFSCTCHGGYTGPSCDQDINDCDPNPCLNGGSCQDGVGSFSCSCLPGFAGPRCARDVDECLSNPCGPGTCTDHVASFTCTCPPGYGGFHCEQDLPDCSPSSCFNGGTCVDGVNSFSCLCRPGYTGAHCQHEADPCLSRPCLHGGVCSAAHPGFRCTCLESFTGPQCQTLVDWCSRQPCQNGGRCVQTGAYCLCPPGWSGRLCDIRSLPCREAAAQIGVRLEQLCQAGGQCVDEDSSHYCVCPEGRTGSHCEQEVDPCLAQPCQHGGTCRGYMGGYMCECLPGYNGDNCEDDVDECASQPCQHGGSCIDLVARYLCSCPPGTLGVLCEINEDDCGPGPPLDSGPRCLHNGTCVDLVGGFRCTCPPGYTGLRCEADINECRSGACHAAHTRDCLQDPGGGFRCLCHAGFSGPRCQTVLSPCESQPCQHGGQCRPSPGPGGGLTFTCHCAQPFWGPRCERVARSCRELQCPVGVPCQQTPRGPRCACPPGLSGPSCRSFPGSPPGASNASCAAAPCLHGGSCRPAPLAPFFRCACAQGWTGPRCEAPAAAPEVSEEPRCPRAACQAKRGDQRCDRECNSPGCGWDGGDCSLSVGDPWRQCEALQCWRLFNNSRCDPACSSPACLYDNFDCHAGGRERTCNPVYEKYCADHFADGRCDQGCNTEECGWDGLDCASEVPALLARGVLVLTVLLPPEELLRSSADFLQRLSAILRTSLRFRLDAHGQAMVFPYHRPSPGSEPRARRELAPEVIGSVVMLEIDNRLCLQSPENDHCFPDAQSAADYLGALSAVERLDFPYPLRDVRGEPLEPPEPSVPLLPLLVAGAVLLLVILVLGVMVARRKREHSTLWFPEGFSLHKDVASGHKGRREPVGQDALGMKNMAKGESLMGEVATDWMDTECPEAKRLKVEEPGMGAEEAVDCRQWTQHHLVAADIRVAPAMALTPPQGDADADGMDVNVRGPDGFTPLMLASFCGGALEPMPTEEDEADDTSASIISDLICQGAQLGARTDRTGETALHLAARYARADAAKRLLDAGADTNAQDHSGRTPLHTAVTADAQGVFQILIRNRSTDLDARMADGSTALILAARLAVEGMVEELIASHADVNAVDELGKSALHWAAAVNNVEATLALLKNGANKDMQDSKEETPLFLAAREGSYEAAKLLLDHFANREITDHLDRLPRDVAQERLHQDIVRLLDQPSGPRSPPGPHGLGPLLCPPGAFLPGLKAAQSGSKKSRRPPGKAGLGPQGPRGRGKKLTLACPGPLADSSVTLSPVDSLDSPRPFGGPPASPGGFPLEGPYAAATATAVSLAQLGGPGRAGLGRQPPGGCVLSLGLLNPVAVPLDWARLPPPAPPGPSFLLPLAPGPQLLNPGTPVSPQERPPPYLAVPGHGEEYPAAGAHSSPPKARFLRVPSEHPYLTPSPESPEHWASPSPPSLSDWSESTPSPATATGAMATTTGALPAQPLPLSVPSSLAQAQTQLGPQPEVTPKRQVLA

[20] = small-molecule microarray binders of probe aEGFR, primary screen, biochemical, biotinylated probe, 635/667 nm fluorescence (AID 1097); settings: higher = more signal;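 also: probe is a biotinylated anti-EGFR antibody binding compounds printed on slides; score combines fluorescence near 667 nm and signal to noise of each spot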

Row | Structure (SMILES) | composite z-score [1] | composite z-score [2] | composite z-score [3] | composite z-score [4] | composite z-score [5] | composite z-score [6] | composite z-score [7] | z-score [8] | composite z-score [9] | composite z-score [10] | composite z-score [11] | z-score [12] | z-score [13] | z-score [14] | composite z-score [15] | z-score [16] | composite z-score [17] | composite z-score [18] | composite z-score [19] | composite z-score [20]
1 | C=CCC1(CC=C)C[C@H]2CO[C@H](c3ccc(OC)cc3)N2C1=O | 0.79 | 0.533 | -0.107 | 0.201 | -0.412 | 0.0973 | 0.523 | -0.465 (inactive) | 0.132 | -0.0994 | -0.109 | -0.137 (inactive) | -2.77 (inactive) | -0.484 (inactive) | 0.288 | 2 (inactive) | 0.109 | 0.377 | -0.638 | -0.0204
2 | O=C(NCC(F)(F)F)[C@@H]1c2ccccc2C(=O)N(C2Cc3ccccc3C2)[C@H]1c1ccc(CO)cc1 | 0.833 | -0.67 | -0.0487 | -0.514 | -0.98 | -0.0643 | 0.0014 | -0.827 (inactive) | -0.187 | -0.353 | -0.236 | -0.62 (inactive) | -1.06 (inactive) | -0.501 (inactive) | 0.492 | 2.12 (inactive) | 0.107 | -1.29 | -0.844 | -0.129
3 | O=C(NC1CC1)[C@@H]1c2ccccc2C(=O)N(Cc2ccccc2C(F)(F)F)[C@H]1c1ccc(CO)cc1 | -0.432 | 0.436 | -0.116 | 0.39 | 0.693 | 0.988 | 1.26 | -1.64 (inactive) | 0.336 | -0.226 | 1.57 | -0.541 (inactive) | -1.77 (inactive) | -0.731 (inactive) | 2.27 | 1 (inactive) | -0.15 | 0.458 | 1.13 | -0.039
4 | CCOC(=O)C[C@H]1[C@H](OC(=O)Cc2ccc3c(c2)OCO3)[C@@H](NC(=O)c2ccc3ccccc3c2)c2cc(OCCCO)ccc2N1C(=O)c1ccc2ccccc2n1 | -0.123 | 0.243 | -0.161 | 0.319 | 0.429 | 0.799 | 0.8 | -3.68 (inactive) | 0.233 | -0.132 | 0.144 | -3.45 (inactive) | -3.3 (inactive) | -2.38 (inactive) | 1.44 | 0.135 (inactive) | -0.0865 | 0.235 | 0.808 | 0.0343
5 | Cc1ccc(N2C(=O)c3ccccc3[C@](C)(C(=O)NCC(F)(F)F)[C@@H]2c2ccc(CO)cc2)nc1 | 1.36 | -0.769 | -0.128 | -1.14 | -1.22 | 1.64 | 0.0042 | 0.0677 (inactive) | -0.413 | -0.0423 | -0.973 | -0.625 (inactive) | -0.972 (inactive) | -0.286 (inactive) | -0.916 | 1.1 (inactive) | -0.0741 | -1.81 | -2.16 | -0.352
